Screens deposited in PubChem BioAssay by The Scripps Research Institute Molecular Screening Center.
Shown are actives, neighbours in structure and some others; about 3.4% of the full set was active somewhere.
TEAD-YAP block – TEAD-YAP interaction inhibition, primary screen, TEAD-YAP interaction inhibitor project, luminescence, HEK-TIYL cells; 1.4% of 640,000 active; inhibition, % at 9.12 µM; TEAD-Gal4/YAP UAS-luciferase luminescence; in the data active means inhibition above about 32%;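 further: 0% = median of test compound wells and 100% = reference inhibitor wells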
GPR151 activ – activators of human GPR151, primary screen, cell-based, PathHunter beta-arrestin, luminescence. G-protein coupled receptor 151 (Homo sapiens), Q8TDV0. PathHunter beta-arrestin GPR151 cells. activation, % at 11.2 µM. 1% of 650,000 active. AID 1508602, 2020; in the data active means activation above about 4.9%;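 further: 0% = median of compound wells and 100% = cells with positive control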
Target sequence (Q8TDV0 whole entry, looked up): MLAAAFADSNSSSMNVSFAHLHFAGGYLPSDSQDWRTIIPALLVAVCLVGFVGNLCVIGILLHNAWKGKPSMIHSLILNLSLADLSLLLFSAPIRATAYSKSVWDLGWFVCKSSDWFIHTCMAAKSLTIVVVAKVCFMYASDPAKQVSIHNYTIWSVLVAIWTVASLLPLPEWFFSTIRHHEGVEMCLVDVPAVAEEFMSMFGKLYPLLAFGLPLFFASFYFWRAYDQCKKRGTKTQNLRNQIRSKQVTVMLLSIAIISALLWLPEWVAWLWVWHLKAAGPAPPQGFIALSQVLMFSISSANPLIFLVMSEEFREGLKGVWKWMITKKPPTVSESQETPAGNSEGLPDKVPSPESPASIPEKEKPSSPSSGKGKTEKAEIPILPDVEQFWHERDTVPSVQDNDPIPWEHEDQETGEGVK
FBW7 act – FBW7 E3 ligase activators, primary screen, biochemical, AlphaScreen, human; F-box/WD repeat-containing protein 7 (Homo sapiens), Q969H0; AlphaScreen FBW7–phospho-cyclin E peptide binding, activator screen; normalized activity (activation), % at 26.1 µM; 0.13% of 650,000 active; in the data active means normalized activity above about 1.9%;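 further: purified mutant Fbw7 with reduced substrate affinity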
MITF primary – MITF inhibitors, primary screen, biochemical, AlphaScreen, human; AlphaScreen MITF homodimerization, bead proximity signal; 0.91% of 650,000 active; inhibition, % at 2.6 µM; in the data active means inhibition above about 50%;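 further: 0% = vehicle wells with protein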
Numbers without * were called inactive.

SMILES	TEAD-YAP block	GPR151 activ	FBW7 act	MITF primary
CNC(=O)c1ccccc1Nc1cc(Nc2ccc(N3CCOCC3)cc2C)ncc1C(F)(F)F	71.2*	0.5	-0.1	5.1
O=C(/C=C/c1ccc(F)cc1)NC1CCCC1	-44.5	2.3	0.0	15.1
CN1c2ccccc2N(C)C1c1cccc(O)c1	1.9	0.0	0.0	5.2
O=C1c2ccccc2-c2onc3c(N4CCOCC4)cc(NCCN4CCCC4)c1c23	-42.5	-0.5	-0.5	60.6*
Cc1cccc(-c2n[nH]c(=S)n2-c2ccccc2)c1	49.5*	-0.3	0.2	1.0
COc1ccc(-c2nc(C(N)=O)c3[nH]c(=O)n(-c4ccc(C)cc4)c3n2)cc1O	67.2*	0.3	-0.3	-6.4
c1ccc(-n2cnc3c(NCc4nc5ccccc5[nH]4)nc(N4CCN(Cc5ccc6c(c5)OCO6)CC4)nc32)cc1	71.0*	-0.2	0.0	16.5
CC1=C(C)/C(=N\S(=O)(=O)c2ccc(C)cc2)C=C(N(C)C)C1=O	4.2	0.5	-0.2	83.7*
Cc1ccc(Cc2cnc(NC(=O)COc3ccccc3C)s2)cc1	16.8	0.3	-0.1	9.6
COc1cccc(C2C(C#N)=C(N)Oc3c2ccc2ccccc32)c1 (stereo not drawn)	57.9*	-0.2	0.1	-25.6
Cc1noc(C)c1-c1nc(NCCO)c2ncn(-c3ccsc3)c2n1	22.8	0.9	-0.2	4.5
NC(=O)c1ccccc1Nc1ccnc(Nc2ccc(N3CCNCC3)cc2)c1	4.2	-0.1	-0.7	7.6
CC(C)(C)C(=O)Nc1ccc2oc(-c3cncc(Br)c3)nc2c1	34.7*	1.5	0.3	7.5
CCN(CC)C(=O)c1sc(NC(=O)c2ccco2)c(C(=O)OC(C)C)c1C	-4.0	1.4	0.0	-2.0
O=C(Cc1ccc(F)cc1F)N1CCC2(CC1)OCc1ccccc1O2	10.3	0.7	0.1	3.9
Cc1ccc(-c2noc(CCC(=O)N3CCCCC3C)n2)cc1 (stereo not drawn)	-10.1	1.0	0.0	0.6
Cc1cc(C(=O)CSc2nc3ccccc3[nH]2)c(C)n1CC1CCCO1 (stereo not drawn)	40.2*	-0.1	0.0	9.9
Cc1ccc2nc(NC(=O)CSCC(=O)OCC(=O)c3ccccc3)sc2c1	68.4*	-1.2	0.0	2.1
CC1=NN(c2ccccc2)C(=O)/C1=C/c1ccc(N2CCCC2)o1	66.1*	3.7	-0.1	9.4
COc1cc(OC)c(OC)cc1CN1CCN(Cc2ccccc2Br)CC1	3.1	-1.4	-0.5	39.6
COc1ccc(N/C=C/C(=O)c2ccccc2)cc1	84.0*	-8.0	0.0	2.9
CN1CCN(C(=O)c2ccc3c(=O)n(CCC4=CCCCC4)c(=S)[nH]c3c2)CC1	5.7	-0.2	0.0	2.0
CC1(C)c2ssc(=S)c2-c2ccccc2N1C(=O)c1ccccc1	57.0*	3.8	-1.3	17.2
COc1ccc(-c2noc(CN(Cc3c(C)nn(C)c3C)C(C)C)n2)c(OC)c1OC	58.9*	0.1	0.0	-0.2
N#C/C(=C\c1cccc(Cl)c1Cl)c1nn(CCO)c(N)c1C#N	49.1*	1.4	-0.3	8.8
SMILES	TEAD-YAP block	GPR151 activ	FBW7 act	MITF primary
CCCC(=O)Nc1nnc(-c2ccc(Cl)s2)o1	-21.3	1.3	-0.1	-6.5
COc1cc(C2CC(=O)Nc3ccc4ccccc4c32)c(Br)cc1O (stereo not drawn)	-8.3	-0.6	-0.2	-9.4
N#CCSc1ccc2nnc(-c3ccccn3)n2n1	-7.8	0.1	3.8*	6.8
COc1cc(OC)c(/C=N/N2CCN(Cc3cccc4ccccc34)CC2)c(OC)c1	12.7	0.9	-0.5	12.4
CCOC(=O)C1=CN(Cc2ccc(OC)cc2)C=C(C(=O)OCC)C1c1ccc(OC)c(OC)c1OC	-9.1	-0.8	0.3	-10.9
COC(=O)c1ccccc1NC(=O)CSc1nc2ccccc2c(=O)[nH]1	5.3	0.1	0.0	1.8
COc1cccc(C(=O)Nn2c(-c3cccc(OC)c3)nc3ccccc3c2=O)c1	-7.4	-0.7	0.4	-20.0
COc1ccc(O)c(C(=O)CC(=O)c2ccc(F)cc2)c1	51.5*	-8.1	0.3	7.8
C=CCc1ccc(OCCOc2ccc(/C=N/n3cnnc3)cc2OC)c(OC)c1	4.0	0.0	-0.1	6.7
Cc1cc(C)nc(N(C(=O)C2CC2)c2ccc(Cl)cc2)n1	-13.4	-1.7	0.0	-6.4
COc1ccc(S(=O)(=O)Nc2cccc(N(C)S(C)(=O)=O)c2)cc1C	12.0	-1.4	0.2	8.8
COc1cc(C(=O)Nc2ccc(O)cc2)c2ccccc2n1	12.2	-1.0	0.2	10.2
O=C(Nc1nnc(SCc2ccccc2)s1)c1cccs1	-15.8	0.9	0.1	10.0
c1ccc2c(c1)CCN(c1nc3ncnc(Nc4ccc(N5CCOCC5)cc4)c3[nH]1)C2	53.5*	-2.0	-0.3	-1.4
Cc1nc2cc(NC(=O)N3c4ccccc4CC3C)ccc2n1C (stereo not drawn)	37.1*	-1.7	-0.2	-4.8
COc1ccc(/C=C/C(=O)N2CCc3ccccc32)cc1	74.1*	-7.0	0.0	7.6
O=C(N/N=C/c1c(O)ccc2ccccc12)c1ccccc1O	75.2*	1.0	-0.1	-31.2
O=C(Nc1nccs1)c1cc2ccccc2o1	58.2*	-9.4	0.0	-6.7
COc1ccc(/C(C)=N/Nc2nc(-c3cccnc3)nc3ccccc23)cc1OC	33.4*	-2.3	0.3	24.1
CCOc1ccc(NC(=O)c2c(Cl)ccc(Cl)c2OC)cc1	9.0	-1.1	0.0	1.0
Cc1sc2ncnc(N/N=C/c3cccc([N+](=O)[O-])c3)c2c1C	-4.3	1.7	0.1	-8.0
O=C1OC(c2ccc(Cl)c([N+](=O)[O-])c2)=N/C1=C/c1ccc(F)cc1	10.0	-0.1	1.2	18.8
CC1=C(c2ccc(C)cc2)S(=O)(=O)NC1=NC1CCCC(C)C1C (stereo not drawn)	-17.8	0.0	-0.1	-7.9
Oc1c(CN2CCN(Cc3ccc4cccnc4c3O)CC2)ccc2cccnc12	38.0*	-1.7	-0.4	113.8*
COc1ccc(NC(=O)CN2C(=O)c3ccc([N+](=O)[O-])cc3C2=O)cc1Cl	-7.0	-0.8	-0.1	5.0
Cc1cccc(NC(=O)Cn2c(C)cc(=O)c3ccccc32)c1	41.2*	-1.7	0.0	6.7
COc1ccc(C2CC(=O)C=C(Nc3ccc(Br)cc3)C2)cc1OC (stereo not drawn)	-5.8	0.5	0.1	10.8
Cn1c(N/N=C\c2cccc(O)c2)cc(=O)n(C)c1=O	8.7	3.4	0.0	4.1
COc1cc(C(=O)N2CCN(c3cccc(Cl)c3)CC2)cc(OC)c1OC	52.2*	0.5	0.0	3.3
Cc1cccc(N(C)c2ccnc3c(-c4cccc(N)c4)cnn23)c1	-4.3	0.8	0.2	17.0
